From PubChem
Dicer inh: blocks human Dicer maturation of pre-miR-21; Q9UPY3; 6% of 47,000 active; z-score at 25 µM; cat-ELCCA pre-miR-21 Dicer processing, chemiluminescence; active compounds read high; in the data active = z-score above about 3, passing the limit was not always enough;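 note: plate controls were vehicle for no effect and no enzyme for full effect; higher signal means more uncleaved substrate so more Dicer inhibition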
Numbers without * were called inactive. Only a selection was taken, and hits are over-represented in it overall.

SMILES	Dicer inh
CS(=O)(=O)N(CC(=O)N1CCc2ccccc2C1)c1cccc2ccccc12	1.7
O=C(CSc1nc2ccccc2nc1N1CCCCC1)N1CCN(C2CCCC2)CC1	1.4
CC1=C(C(=O)OC2CCCCC2)C(c2coc3ccc(C)cc3c2=O)C2=C(CCCC2=O)N1 (stereo unspecified)	3.2*
O=C1CCCC/C1=C\Nc1ccccc1	4.3*
Cc1c2c(=O)n(-c3nc4ccccc4s3)nc-2cc(O)n1CCc1c[nH]c2ccccc12	1.5
COC(=O)c1c(C)oc2ccc(NS(=O)(=O)c3ccc(Br)cc3)cc12	0.56
N[C@@H](Cc1c[nH]c2ccccc12)C(=O)O	-1.1
N#C/C(=C\c1cc(C#Cc2ccccc2)cs1)C(=O)c1ccccc1	-0.04
O=C(O)CCSc1n[nH]c2nc3ccccc3n12	-1.2
CN(C)C(=O)N1CCN(C(=O)c2ccco2)CC1	3.1*
COc1ncnc2c1sc1ncccc12	1.3
CCOC(=O)C(=CN1CCC(C(c2ccccc2)c2ccccc2)CC1)C(=O)OCC	-0.41
CSc1sc(-c2ccnc(SCC(=O)c3ccccc3)n2)c(-c2ccccc2)c1C#N	0.75
Cc1cc(Cc2ccc(N)c(C)c2)ccc1N	1.1
CC(C)(C)NC(=S)N/N=C/c1ncc(C(F)(F)F)cc1Sc1ccc(Cl)cc1	-0.75
CCOc1ccc(N(C)S(=O)(=O)c2ccc(Cl)cc2)cc1	3.1*
COc1ccc(NC(C)=O)c(NCc2cc(OC)c(OC)c(OC)c2)c1	-2
Cc1cc(C)c2oc(-c3cccc(N)c3)nc2c1	1.9
COc1ccc2c(c1)CCC1=C2NC(=S)NC1c1cccc(Br)c1 (stereo unspecified)	-1.8
COc1ccc(C(C[N+](=O)[O-])c2c(N)n(C)c(=O)n(C)c2=O)cc1 (stereo unspecified)	-2
CC1CCN(c2nc3ccccc3nc2SCC(=O)N2CCN(C3CCCC3)CC2)CC1	2
Cc1cc(Nc2ccccc2Cl)c2ccccc2n1	-0.1
OCCNc1ncnc2ccccc12	0.02
Cc1ccc(OCC(O)NNC(=O)OC(C)(C)C)cc1C (stereo unspecified)	-0.1
O=C1C2C3c4ccccc4C(c4ccccc43)C2C(=O)N1c1ccccc1 (stereo unspecified)	2.9
SMILES	Dicer inh
CCOC(=O)C1(C#N)C(c2ccccc2)C(c2cccs2)=NN1c1ccc([N+](=O)[O-])cc1 (stereo unspecified)	-0.27
O=C1CCCCN1c1ccc(C(F)(F)F)cc1	1.2
CC(C)(C)c1ccc(C(=O)/C=c2\[nH]c(=O)/c(=C\c3cccs3)s2)cc1	3.4*
O=C(Nc1ccc2ccccc2n1)c1ccccc1Cl	3.2*
O=C(c1cccnc1)N(c1ccc2oc(=O)sc2c1)S(=O)(=O)c1cccs1	6.1*
COc1ccc(OC)c(/C=C(\C#N)C(N)=O)c1	-0.69
CC(C)[C@H](NC(=O)OCc1ccccc1)C(=O)O	0.54
O=C(Nc1ccc2c(c1)OCO2)c1cc2n(n1)C(C(F)(F)F)CC(c1ccco1)N2 (stereo unspecified)	-0.21
O=C1NNC(c2ccccc2)C1c1ccccc1 (stereo unspecified)	3.5*
O=C1CC(c2ccc3c(c2)OCO3)c2c(ccc3ccccc23)N1 (stereo unspecified)	0.95
COc1ccc(S(=O)(=O)N(C(=O)C(C)C)c2ccc3oc(=O)sc3c2)cc1OC	0.67
COc1cc2c(cc1OC)C(c1ccccc1Cl)N(C(=O)c1sc3ccccc3c1Cl)CC2 (stereo unspecified)	-0.14
O=S(=O)(c1ccccc1)n1ccc(-c2cnc3cc(Cl)c(Cl)cc3n2)c1	0.74
Cc1ccc2nc(-c3cc(N)ccc3Cl)oc2c1	4*
CC1=C(C(=O)OC2CCCCC2)C(c2coc3ccc(C)cc3c2=O)C2=C(CC(C)(C)CC2=O)N1 (stereo unspecified)	1.1
CSc1nc(-c2ccco2)nn1C(=O)c1ccc(C)cc1	3.2*
Cc1cc(C(=O)Nc2ccccc2)oc(=O)c1	-2.2
Cc1ccccc1NC(=S)NNC(=O)c1ccccc1Cl	0.06
COc1ccc2ncc(-c3ccc(Cl)c(C)c3)nc2c1	-0.59
O=c1nc(SCc2ccccc2Cl)nc(-c2ccc(Cl)cc2)[nH]1	0.58
Cc1onc(-c2ccccc2)c1C(=O)Nc1ccc(OC(=O)c2c(-c3ccccc3)noc2C)cc1	-1.5
CN1CCN(CCCN2C(=O)CSC2c2ccc(F)cc2)CC1 (stereo unspecified)	-0.72
CCOC(=O)C1=C(N)Oc2cc(O)ccc2C1c1ccc(F)cc1F (stereo unspecified)	0.45
CS(=O)(=O)c1sc(Cl)c(-c2ccc(Cl)cc2)c1C#N	-8
Cc1cc(C)c2[nH]c(=O)cc(C(=O)O)c2c1	0.03
SMILES	Dicer inh
CCCCCCCSc1nc2c(c(=O)[nH]c(=O)n2C)n1C	0.75
CC12C(=O)N(c3ccc(F)cc3)C(=O)C1ON(c1ccccc1)C2c1ccccc1O (stereo unspecified)	0.75
CCCCNC(=O)Nc1ccccc1SCC(O)Cn1ccc(C(F)(F)F)n1 (stereo unspecified)	0.59
CCCCCc1ccc(C(=O)NCc2cccs2)cc1	-0.45
O=C(c1nn2c(c1Cl)NC(c1ccco1)CC2C(F)(F)F)N1CCCC1 (stereo unspecified)	2.4
O=C(O)C1CCN(c2ncnc3scc(-c4ccccc4)c23)CC1	-1.3
Cc1ccc(C)n1-c1ccc(O)c(C(=O)O)c1	33*
COC(=O)c1sc2nc(-c3cccs3)cc(C(F)(F)F)c2c1N	1.8
COc1ccc(N(C2C=CS(=O)(=O)C2)S(=O)(=O)c2ccc(C)cc2)cc1 (stereo unspecified)	0.17
CC1CCC(N2CCN(C(=O)c3ccco3)CC2)CC1 (stereo unspecified)	0.07
COc1ccc(CN2CCN(Cc3ccccc3Br)CC2)c(OC)c1	-0.01
COC(=O)c1sc(N2C(=O)c3oc4ccc(F)cc4c(=O)c3C2c2ccc(OC)cc2)nc1C (stereo unspecified)	2.3
O=C(ON/C=N/c1ncc(-c2ccc(Br)s2)s1)c1ccc([N+](=O)[O-])cc1	0.29
COc1ccccc1CNc1nc2ccccc2n1C	3.8*
CN1CCN(C(=O)CCC(=O)O)CC1	-0.72
Cc1ccc(S(=O)(=O)NC(C)(C)CO)cc1-c1nnc2c3ccccc3c(C)nn12	0.08
O=C(O)CCS(=O)CCC(=O)O	-0.36
Cc1c(C)c(C)c(CSC2=NCC(C)N2)c(C)c1C (stereo unspecified)	4*
CCCCc1c(C)nc(N)[nH]c1=O	-0.14
CC1(C)CC(=O)C2=C(C1)c1c(ccc3ccccc13)NC2c1ccc(O)cc1 (stereo unspecified)	1
O=C1CC(c2ccccc2)c2cc(Cl)ccc2O1 (stereo unspecified)	2.1
CCCCNC(=O)Cn1nc(C(F)(F)F)c2c1CCC2	1.2
O=c1cc(NCCC2=CCCCC2)c2ccccc2o1	3.5*
CN1CCN(c2nc3c(c(=O)n(C)c(=O)n3C)n2Cc2ccccc2Cl)CC1	4.2*
COc1cc(OC)cc(-c2nc(-c3cc4cccc(C)c4[nH]c3=O)no2)c1	-0.74
O=C(O)CNc1n[nH]c(=O)[nH]c1=O	-0.93
CCCN1C(=O)C(O)(CC(=O)c2cc(OC)ccc2OC)c2cc(Br)ccc21 (stereo unspecified)	-0.9
COC(=O)NC(O)C(=O)c1ccccc1 (stereo unspecified)	-0.58
COc1cc(C2Nc3ccc(C(=O)c4ccccc4)cc3NC3=C2C(=O)CC(C)(C)C3)ccc1O (stereo unspecified)	0.14
CCc1cccc(C)c1N=C(C#N)C1=C(O)c2ccccc2C1=O	-1.9
